7 sequences from PMC7862700, “An all-to-all approach to the identification of sequence-specific readers for epigenetic DNA modifications on cytosine” can be followed below.

Assay in all cases: DAPPL (digital affinity profiling via proximity ligation, sequencing); 10 mM Tris-HCl pH 7.5, 50 mM NaCl, 1 mM DTT, 4% glycerol, room temperature, 30 min; GST-TFs on glutathione beads, 16-mer random dsDNA library, 0.1% formaldehyde crosslink after washing; high values mean tight binding
Common to all, as to conditions: protein: recombinant; tags: N-terminal GST; dsDNA, one strand shown

The target in one assay is T1, FLI1 (Homo sapiens, UniProt Q01543 1-452).
T1 sequence: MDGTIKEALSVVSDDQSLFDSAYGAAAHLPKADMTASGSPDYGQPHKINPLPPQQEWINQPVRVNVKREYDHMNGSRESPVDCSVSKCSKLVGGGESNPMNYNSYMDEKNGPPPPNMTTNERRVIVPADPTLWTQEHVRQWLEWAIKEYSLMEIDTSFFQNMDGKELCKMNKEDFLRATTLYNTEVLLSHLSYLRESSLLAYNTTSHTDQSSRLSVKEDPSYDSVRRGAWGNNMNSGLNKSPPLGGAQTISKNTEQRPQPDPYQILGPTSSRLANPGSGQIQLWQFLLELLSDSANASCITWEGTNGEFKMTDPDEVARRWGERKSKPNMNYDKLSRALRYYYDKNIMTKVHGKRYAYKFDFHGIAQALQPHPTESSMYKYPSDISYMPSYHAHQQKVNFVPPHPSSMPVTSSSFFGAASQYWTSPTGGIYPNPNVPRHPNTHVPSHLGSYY
In short, it runs like this:
(§1)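 GST fusions of human transcription factors were expressed in yeast and captured with glutathione beads. Once given DNA barcodes and pooled alongside a tag-only sample, they were incubated for 30 min at room temperature with 200 nmole of a random double-stranded 16-mer DNA library in Tris/NaCl/DTT/glycerol buffer, then washed, crosslinked (0.1% formaldehyde), proximity-ligated, PCR-amplified and sequenced on an Illumina NextSeq500. The binding signal of each hexamer is its read frequency for a factor divided by its frequency for the tag-only sample.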

The target in the next assay is T2, ELK1 (Homo sapiens, UniProt P19419 1-428).
T2 sequence: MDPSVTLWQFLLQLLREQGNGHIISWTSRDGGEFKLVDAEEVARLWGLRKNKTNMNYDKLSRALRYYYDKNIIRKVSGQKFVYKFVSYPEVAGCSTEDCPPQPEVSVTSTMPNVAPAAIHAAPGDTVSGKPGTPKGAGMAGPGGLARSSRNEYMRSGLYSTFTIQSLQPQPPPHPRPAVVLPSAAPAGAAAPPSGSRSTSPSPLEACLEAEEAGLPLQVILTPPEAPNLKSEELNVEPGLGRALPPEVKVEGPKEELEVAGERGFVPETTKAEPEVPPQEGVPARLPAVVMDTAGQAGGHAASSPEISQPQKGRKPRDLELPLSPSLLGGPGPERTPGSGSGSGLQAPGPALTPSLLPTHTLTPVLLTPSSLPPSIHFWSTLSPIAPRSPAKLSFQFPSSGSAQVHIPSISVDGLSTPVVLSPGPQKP
The essentials:
as §1

A further assay has as its target T3, GABPA (Homo sapiens, UniProt Q06546 1-454).
T3 sequence: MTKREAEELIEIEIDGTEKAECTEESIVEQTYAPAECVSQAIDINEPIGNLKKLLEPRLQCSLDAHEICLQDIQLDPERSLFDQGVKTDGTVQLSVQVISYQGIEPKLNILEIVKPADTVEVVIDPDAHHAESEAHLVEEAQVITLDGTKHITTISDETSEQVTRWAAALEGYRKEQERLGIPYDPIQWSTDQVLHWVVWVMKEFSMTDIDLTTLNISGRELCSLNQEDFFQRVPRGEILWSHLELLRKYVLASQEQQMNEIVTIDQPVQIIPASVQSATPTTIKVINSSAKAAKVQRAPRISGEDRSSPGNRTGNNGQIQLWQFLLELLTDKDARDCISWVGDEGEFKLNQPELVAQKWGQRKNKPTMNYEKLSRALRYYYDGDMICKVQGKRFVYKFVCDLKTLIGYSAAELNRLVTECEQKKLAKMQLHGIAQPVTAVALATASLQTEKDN
The essentials: as §1

The next assay deals with T4, ERG (Homo sapiens, UniProt P11308 1-479).
T4 sequence: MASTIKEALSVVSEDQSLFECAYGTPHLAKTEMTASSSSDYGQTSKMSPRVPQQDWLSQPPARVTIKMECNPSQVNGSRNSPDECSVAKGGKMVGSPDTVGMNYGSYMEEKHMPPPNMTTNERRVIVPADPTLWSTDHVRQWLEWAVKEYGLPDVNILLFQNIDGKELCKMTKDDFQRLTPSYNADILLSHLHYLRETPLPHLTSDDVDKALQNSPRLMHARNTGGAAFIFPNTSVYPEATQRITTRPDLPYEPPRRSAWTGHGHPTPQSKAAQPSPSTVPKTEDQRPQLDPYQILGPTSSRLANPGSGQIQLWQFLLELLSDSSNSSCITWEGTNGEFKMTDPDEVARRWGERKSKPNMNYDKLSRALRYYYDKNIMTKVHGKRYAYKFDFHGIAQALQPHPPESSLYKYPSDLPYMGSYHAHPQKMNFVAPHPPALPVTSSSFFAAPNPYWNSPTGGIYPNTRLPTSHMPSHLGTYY
The essentials:
as §1

A further assay deals with ELF1 (Homo sapiens, UniProt P32519 1-619). The essentials:
as §1

The target of a further assay is T5, EHF (Homo sapiens, UniProt Q9NZC4 1-300).
T5 sequence: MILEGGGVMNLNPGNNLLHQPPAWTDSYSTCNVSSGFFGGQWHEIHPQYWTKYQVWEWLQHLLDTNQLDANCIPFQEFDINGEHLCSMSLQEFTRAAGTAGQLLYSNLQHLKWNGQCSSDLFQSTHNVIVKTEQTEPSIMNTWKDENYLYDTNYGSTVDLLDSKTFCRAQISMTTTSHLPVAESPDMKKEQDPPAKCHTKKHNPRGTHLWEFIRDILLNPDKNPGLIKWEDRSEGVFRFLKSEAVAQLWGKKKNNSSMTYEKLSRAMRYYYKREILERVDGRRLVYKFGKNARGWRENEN
In short, it runs like this: as §1

The next assay has as its target SPI1 (Homo sapiens, UniProt P17947 1-270). In short, it runs like this: as §1
For a further assay, the target named is SPIB (Homo sapiens, UniProt Q01892 1-262). In short, it runs like this: as §1
A further assay addresses T6, ELK3 (Homo sapiens, UniProt P41970 1-407).
T6 sequence: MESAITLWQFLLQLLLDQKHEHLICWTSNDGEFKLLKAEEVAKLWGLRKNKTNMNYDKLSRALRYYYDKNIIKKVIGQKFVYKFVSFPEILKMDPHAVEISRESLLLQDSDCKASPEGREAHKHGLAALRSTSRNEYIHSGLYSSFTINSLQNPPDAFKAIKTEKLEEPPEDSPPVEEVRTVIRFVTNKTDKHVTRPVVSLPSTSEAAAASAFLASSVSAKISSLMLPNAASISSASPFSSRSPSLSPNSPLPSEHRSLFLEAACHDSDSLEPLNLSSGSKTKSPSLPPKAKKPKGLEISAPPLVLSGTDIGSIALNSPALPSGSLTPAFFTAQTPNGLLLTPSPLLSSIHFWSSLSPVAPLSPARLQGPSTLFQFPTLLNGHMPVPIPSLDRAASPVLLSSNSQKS
In short, it runs like this:
as §1

SPIB, sequence (Q01892 whole entry): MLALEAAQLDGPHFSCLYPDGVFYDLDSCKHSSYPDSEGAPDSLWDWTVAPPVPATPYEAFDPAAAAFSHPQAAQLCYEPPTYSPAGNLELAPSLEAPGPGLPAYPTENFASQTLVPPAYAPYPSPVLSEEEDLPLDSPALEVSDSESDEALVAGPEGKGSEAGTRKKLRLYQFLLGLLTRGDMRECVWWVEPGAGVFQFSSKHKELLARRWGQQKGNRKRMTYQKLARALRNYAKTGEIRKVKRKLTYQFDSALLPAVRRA
ELF1, sequence (P32519 whole entry): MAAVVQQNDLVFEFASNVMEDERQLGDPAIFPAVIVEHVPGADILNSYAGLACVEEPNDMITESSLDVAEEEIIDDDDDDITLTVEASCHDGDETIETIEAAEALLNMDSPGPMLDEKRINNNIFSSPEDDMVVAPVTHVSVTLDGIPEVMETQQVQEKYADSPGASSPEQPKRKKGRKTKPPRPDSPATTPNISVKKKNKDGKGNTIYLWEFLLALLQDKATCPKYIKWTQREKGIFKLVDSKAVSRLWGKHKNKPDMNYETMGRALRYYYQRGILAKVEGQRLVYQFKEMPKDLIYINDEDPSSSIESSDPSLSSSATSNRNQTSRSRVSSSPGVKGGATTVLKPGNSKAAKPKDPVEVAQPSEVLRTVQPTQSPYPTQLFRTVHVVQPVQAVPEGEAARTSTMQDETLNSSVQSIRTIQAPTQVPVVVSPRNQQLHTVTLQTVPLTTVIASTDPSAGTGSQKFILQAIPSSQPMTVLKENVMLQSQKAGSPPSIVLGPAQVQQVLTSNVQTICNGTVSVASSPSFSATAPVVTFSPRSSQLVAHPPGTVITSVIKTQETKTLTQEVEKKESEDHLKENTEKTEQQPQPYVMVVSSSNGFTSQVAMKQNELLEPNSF

For CCGAAC, the binding signal is 1.26 fold enrichment (6-mer frequency, TF over GST control) with FLI1; 1.21 fold enrichment (6-mer frequency, TF over GST control) in the assay with ELK1; 1.29 fold enrichment (6-mer frequency, TF over GST control) with GABPA; 1.21 fold enrichment (6-mer frequency, TF over GST control) with ERG; 1.26 fold enrichment (6-mer frequency, TF over GST control) in the assay with ELF1; 1.32 fold enrichment (6-mer frequency, TF over GST control) in the assay with EHF. The binding signal in the assay with SPI1 was 1.25 fold enrichment (6-mer frequency, TF over GST control); in the assay with SPIB, 1.2 fold enrichment (6-mer frequency, TF over GST control); in the assay with ELK3, 1.33 fold enrichment (6-mer frequency, TF over GST control).

Regarding CTTGGT, the binding signal in the assay with FLI1 was 1.63 fold enrichment (6-mer frequency, TF over GST control); in the assay with ELK1, 1.44 fold enrichment (6-mer frequency, TF over GST control); with GABPA, 1.55 fold enrichment (6-mer frequency, TF over GST control); with ERG it was 1.42 fold enrichment (6-mer frequency, TF over GST control); in the assay with ELF1, 1.46 fold enrichment (6-mer frequency, TF over GST control); with EHF, 1.53 fold enrichment (6-mer frequency, TF over GST control). Besides, the binding signal in the assay with SPI1 is 1.4 fold enrichment (6-mer frequency, TF over GST control); in the assay with SPIB, 1.57 fold enrichment (6-mer frequency, TF over GST control); in the assay with ELK3 it was 1.66 fold enrichment (6-mer frequency, TF over GST control).

For the sequence AATACA, the binding signal in the assay with FLI1 was 1.28 fold enrichment (6-mer frequency, TF over GST control); with ELK1, 1.3 fold enrichment (6-mer frequency, TF over GST control); with GABPA, 1.38 fold enrichment (6-mer frequency, TF over GST control); with ERG, 1.33 fold enrichment (6-mer frequency, TF over GST control); with ELF1, 1.35 fold enrichment (6-mer frequency, TF over GST control); with EHF, 1.3 fold enrichment (6-mer frequency, TF over GST control). Moreover, the binding signal is 1.28 fold enrichment (6-mer frequency, TF over GST control) in the assay with SPI1; 1.31 fold enrichment (6-mer frequency, TF over GST control) with SPIB; 1.27 fold enrichment (6-mer frequency, TF over GST control) with ELK3.

Turning to GTTAAC, the binding signal in the assay with FLI1 is 1.04 fold enrichment (6-mer frequency, TF over GST control); in the assay with ELK1 it was 1.22 fold enrichment (6-mer frequency, TF over GST control); in the assay with GABPA, 1.13 fold enrichment (6-mer frequency, TF over GST control); in the assay with ERG it was 1.15 fold enrichment (6-mer frequency, TF over GST control); in the assay with ELF1, 1.14 fold enrichment (6-mer frequency, TF over GST control); in the assay with EHF, 1.11 fold enrichment (6-mer frequency, TF over GST control). In addition, the binding signal with SPI1 is 1.15 fold enrichment (6-mer frequency, TF over GST control); in the assay with SPIB, 1.12 fold enrichment (6-mer frequency, TF over GST control); with ELK3, 1.23 fold enrichment (6-mer frequency, TF over GST control).

As for TACATA, the binding signal with FLI1 was 1.18 fold enrichment (6-mer frequency, TF over GST control); in the assay with ELK1, 1.19 fold enrichment (6-mer frequency, TF over GST control); with GABPA, 1.22 fold enrichment (6-mer frequency, TF over GST control); with ERG it was 1.24 fold enrichment (6-mer frequency, TF over GST control); with ELF1, 1.18 fold enrichment (6-mer frequency, TF over GST control); in the assay with EHF, 1.17 fold enrichment (6-mer frequency, TF over GST control). Also, the binding signal is 1.15 fold enrichment (6-mer frequency, TF over GST control) with SPI1; 1.22 fold enrichment (6-mer frequency, TF over GST control) with SPIB; 1.19 fold enrichment (6-mer frequency, TF over GST control) with ELK3.

Regarding TTCTCG, the binding signal is 1.51 fold enrichment (6-mer frequency, TF over GST control) in the assay with FLI1; 1.43 fold enrichment (6-mer frequency, TF over GST control) in the assay with ELK1; 1.55 fold enrichment (6-mer frequency, TF over GST control) with GABPA; 1.38 fold enrichment (6-mer frequency, TF over GST control) with ERG; 1.36 fold enrichment (6-mer frequency, TF over GST control) with ELF1; 1.34 fold enrichment (6-mer frequency, TF over GST control) with EHF. In addition, the binding signal is 1.42 fold enrichment (6-mer frequency, TF over GST control) with SPI1; 1.46 fold enrichment (6-mer frequency, TF over GST control) in the assay with SPIB; 1.44 fold enrichment (6-mer frequency, TF over GST control) in the assay with ELK3.

Turning to CTTCAT, the binding signal is 1.6 fold enrichment (6-mer frequency, TF over GST control) with FLI1; 1.45 fold enrichment (6-mer frequency, TF over GST control) with ELK1; 1.45 fold enrichment (6-mer frequency, TF over GST control) with GABPA; 1.4 fold enrichment (6-mer frequency, TF over GST control) with ERG; 1.52 fold enrichment (6-mer frequency, TF over GST control) with ELF1; 1.31 fold enrichment (6-mer frequency, TF over GST control) in the assay with EHF. Besides, the binding signal in the assay with SPI1 is 1.49 fold enrichment (6-mer frequency, TF over GST control); with SPIB it was 1.48 fold enrichment (6-mer frequency, TF over GST control); with ELK3, 1.38 fold enrichment (6-mer frequency, TF over GST control).
